Hits are enriched below; roughly 11% of the tested compounds scored in any of these assays.
HCV inh: HCV inhibition | Huh7.5.1 HCVcc-Cre infection, luciferase reporter, 44 h | Potency, µM (series often up to 41.8 µM), for inactives: at the highest dose activity change, negative = inhibition, hits mostly inhibitors | 340,000 compounds, 3.4% hits | AID 651820
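Luciferase read-out (15 sec integration) after a 15 min room-temperature substrate step quantifies HCVcc-Cre infection. Cells, 1,000 per well, had compound added 4 h post-plating, then virus at ~0.5 moi, and were cultured 44 h.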
AmpC inh detg: inhibitors of E. coli AmpC beta-lactamase with detergent; 370,000 compounds, 0.041% hits; P00811; AmpC hydrolysis of nitrocefin, absorbance 480 nm, 0.01% Triton; Potency, µM (series often up to 114 µM), for inactives: top-dose activity change, negative = inhibition, usual class: inhibitors;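 note: 0% = no-compound wells and -100% = no-enzyme wells; nearly all actives have a fitted effect of over 25% in size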
Target sequence (P00811 whole entry, looked up): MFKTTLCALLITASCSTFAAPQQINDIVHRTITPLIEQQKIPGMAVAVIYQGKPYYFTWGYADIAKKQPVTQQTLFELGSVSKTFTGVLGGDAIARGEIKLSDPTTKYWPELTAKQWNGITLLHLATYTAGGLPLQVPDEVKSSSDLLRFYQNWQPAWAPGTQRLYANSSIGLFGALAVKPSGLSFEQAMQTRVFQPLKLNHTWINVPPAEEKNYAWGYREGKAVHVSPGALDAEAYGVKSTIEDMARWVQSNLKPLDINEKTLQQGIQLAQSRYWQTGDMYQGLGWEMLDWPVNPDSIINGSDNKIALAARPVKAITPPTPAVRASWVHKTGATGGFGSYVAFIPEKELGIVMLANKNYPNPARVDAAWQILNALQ
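AmpC (5.3 nM in the dispensed reagent) in 20 mM phosphate pH 7.0 with 0.01% (detergent screen) or 0.0001% Triton X-100 was preincubated with compounds for 15 min at room temperature. Nitrocefin was then added from an 800 uM solution, and hydrolysis was followed at 480 nm.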
AmpC no deterg: blocks E. coli AmpC beta-lactamase in detergent-free assay; AID 485341; AmpC nitrocefin hydrolysis, absorbance 480 nm, 0.0001% Triton; 330,000 compounds, 0.52% hits; Potency, µM (series often up to 57.1 µM), for the others: at the top dose activity change, negative = inhibition, actives largely listed as inhibitors;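 note: plate controls were no compound for no effect and no enzyme for full effect; nearly all actives have a fitted effect of over 20% in size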
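20 mM phosphate pH 7.0 + 0.01% (detergent screen) or 0.0001% Triton X-100; 5.3 nM AmpC reagent; cpd preinc 15 min RT; nitrocefin (800 uM stock) to start; A480 q20 s × 4 min; Activity was normalised to no-enzyme and no-compound control wells.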
Pf growth 48h: inhibits P. falciparum growth in the first generation, 48 h; P. falciparum luciferase growth in erythrocytes, 48 h; AID 504832; 310,000 compounds, 5.9% hits; Potency, µM (doses to about 28.7 µM), inactives show at the highest dose activity change, negative = inhibition, actives largely listed as inhibitors
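Parasite viability was followed by luminescence of a genomically integrated firefly luciferase. Cultures held 0.1% parasitemia at 2% hematocrit (final), incubated under 5% CO2 at 37 C.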
AMA1 RON2 block: inhibitors of Plasmodium falciparum AMA1-RON2 interaction; 360,000 compounds, 0.2% hits; AlphaScreen AMA1-biotinylated RON2 peptide binding; Potency, µM (titrated, usually from 58.2 µM), inactives show top-dose activity change, negative = inhibition, usual class: inhibitors; AID 720542;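 note: 0% = vehicle wells and -100% = peptide control; nearly all actives have a fitted effect of over 45% in size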
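AMA1 (3D7) with his tag at 25 nM final met compounds first, then biotinylated RON2 peptide at 25 nM; detection used donor plus acceptor beads, 10 µg/mL apiece, read by AlphaScreen after 30 min at room temperature.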
Pf growth 96h: inhibits malaria parasite growth, 96 h; P. falciparum luciferase reporter growth, 96 h; Potency, µM (highest dose often 28.7 µM), for inactives: top-dose activity change, negative = inhibition, hits mostly inhibitors; 320,000 compounds, 6.9% hits
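P. falciparum expressing integrated firefly luciferase, in erythrocytes at 2% hematocrit, 0.05% parasitemia, incubated with compounds 96 h at 37 C, 5% CO2. Growth inhibition read as loss of luminescence; two-generation exposure targets delayed-death apicoplast inhibitors.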
* = called active by the depositor; ? = inconclusive; . = not tested or not shown; [ ] = remark or other dose. Calls come from the whole dose curve; as a rule, active = well fitted curve in the direction sought with a large enough effect; inconclusive = small, poorly fitted or top-dose-only effect, or another doubt; inactive = no such curve, though single readings can be large; an effect the other way counts as inactive or inconclusive. Unless noted, % is set by controls: 0 for no effect and ±100 for the full control effect; potency is the fitted concentration of half-maximal effect.

SMILES | HCV inh | AmpC inh detg | AmpC no deterg | Pf growth 48h | AMA1 RON2 block | Pf growth 96h
CCN(CC)S(=O)(=O)c1cc(NC(=S)NC(=O)C2CCCC2)ccc1C | 3.2µM* | . | -25% | . | 0% | .
O=C(c1ccccc1)c1ccc(N2CCOCC2)c(F)c1 | -11% | -16% | -8% | 187% | 7% | 0%
Cc1ccc(C(=O)N/C(=C\c2ccco2)C(=O)NCCN2CCCCC2)cc1C | ? | 0% | 34% | 12% | -8% | 1%
CC(C)OCCCn1c(=O)c2ccccc2n2c(-c3ccc(F)c(F)c3)nnc12 | . | 23% | . | . | . | .
O=C(CSc1nc(-c2ccc(F)cc2)cc(C(F)(F)F)n1)NCCc1ccccc1 | . | 23% | . | . | . | .
CCCNc1nc(NCc2ccccc2OC)c2cnn(C)c2n1 | . | 1% | . | . | . | .
CCOC(=O)c1c(NC(=O)C(=O)N/N=C/c2ccccc2O)sc2c1CCCCC2 | ? | ? | -19% | 0.66µM* | 56% | 0.93µM*
COc1cc(NC(=O)CC(C)n2nc(C)cc2C)cc(OC)c1 (centres undefined) | . | 19% | . | . | . | .
Cc1nc(NC(C)c2ccccc2)c2oc3ccccc3c2n1 (centres undefined) | 6.3µM* | -8% | 31% | ? | 0% | ?
CC1CCc2c(sc(NC(=O)c3cc(-c4ccc(Br)cc4)on3)c2C(N)=O)C1 (centres undefined) | . | 2% | . | . | . | .
C[N+]1(CC2COC(c3ccccc3)(C3CCCCC3)O2)CCCCC1 (centres undefined) | . | . | . | 1.1µM* | . | 5.9µM*
O=C(COc1ccccc1)Nc1ccc(Cl)cn1 | 19% | 0% | -16% | ? | -6% | 32%
Cc1ccc(-c2onc(C)c2C)cc1S(=O)(=O)N1CCc2ccccc21 | . | -2% | . | . | . | .
Cc1cc(C)c2c(c1)cc(C)c1nnc(SCC(=O)N3CCCc4ccccc43)n12 | -14% | -14% | -17% | 1% | -1% | 5.9µM*
Cc1cccc(-n2ccnc2SCC(=O)Nc2cccc(S(=O)(=O)NC3=NCCC3)c2)c1C | 13% | -13% | -11% | 10µM* | -16% | -21%
CCOc1cc(CNCCCN2CCOCC2)cc(Br)c1OCC(=O)Nc1cccc(C(F)(F)F)c1 | ? | 3% | 164% | 1.2µM* | -4% | 0.66µM*
COc1cc(OC)cc(C(=O)OCC(=O)NC(c2ccccc2)c2ccccc2)c1 | ? | 7% | -11% | -11% | 1% | 5%
Cc1ccc(S(=O)(=O)N2CC3CCCC2C3)cc1 (centres undefined) | 13% | -5% | -2% | 1.7µM* | 1% | -33%
COc1ccc(NC(=O)CN(C)C(=O)c2cc(-c3ccncc3)nc3ccccc23)cc1 | 27% | -11% | 69% | ? | 74% | ?
OCCN1CCN(CCC=C2c3ccccc3Sc3ccc(Cl)cc32)CC1 | . | . | . | ? | . | 4.5µM*
CS(=O)(=O)c1cccc(C(=O)Nc2cccc(S(=O)(=O)N3CCCC3)c2)c1 | ? | -13% | -15% | -29% | -8% | ?
COc1cc2ncnc(NCc3ccccc3C)c2cc1OC | -14% | 2% | -21% | 15µM* | -3% | 13µM*
Cc1ccc2sc3ccc(NC(=O)c4ccccc4Cl)cc3c(=O)c2c1 | 8.9µM* | 3% | -34% | ? | 12% | ?
COCCN(CC(=O)Nc1cccc(S(=O)(=O)N2CCCC2)c1)Cc1nc2ccccc2c(=O)[nH]1 | ? | 0% | -5% | 10µM* | 88% | ?
CCOC(=O)c1c(S(=O)(=O)N2CCC(C(=O)NCc3cccc(OC)c3)CC2)c(C)n(C)c1C | . | 3% | . | . | . | .
SMILES | HCV inh | AmpC inh detg | AmpC no deterg | Pf growth 48h | AMA1 RON2 block | Pf growth 96h
N=c1c2c(ncn1CCCO)Oc1c(ccc3ccccc13)C2c1ccccc1 (centres undefined) | 11µM* | 7% | 153% | ? | 0% | ?
CCC1Oc2ccccc2N(CC(=O)NCCc2ccc(OC)c(OC)c2)C1=O (centres undefined) | ? | -6% | -1% | ? | 9% | 3.3µM*
Cc1nc2[nH]c(=S)[nH]c(=O)c2nc1C | 13% | . | . | . | 10% | .
CC(=O)NC(NC(=S)Nc1ccc(S(N)(=O)=O)cc1)C(Cl)(Cl)Cl (centres undefined) | 13% | 1% | -14% | -8% | 3% | -13%
Cn1c2c(c(=O)n(C)c1=O)C(C(F)(F)F)(C(F)(F)F)N=C(c1ccc(Cl)cc1)N2 | 1.6µM* | -4% | -9% | ? | 13% | 1.5µM*
O=S1(=O)c2c(F)cccc2O[C@@H](COCc2ccccc2)CN1CCc1ccc(F)cc1 | 10µM* | . | . | . | -3% | .
CCc1noc(-c2ccc(NCc3ccccc3)c([N+](=O)[O-])c2)n1 | . | -6% | . | . | . | .
O=C(Nc1ccccc1N1CCCCC1)C1CCN(S(=O)(=O)c2cccc(C(F)(F)F)c2)CC1 | ? | ? | -8% | 8.3µM* | 10% | ?
